An excerpt weighted towards active compounds, which were near 1.2% of everything screened.
KCNH2 3.1 inh: blocks the human KCNH2 3.1 channel isoform; activity change, % (tested at about 1.8 µM); U2OS KCNH2 3.1, thallium flux FluxOr; stronger effect = lower value; AID 720553; 0.95% of 340,000 active;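 active = maximum activity change below -70%; inconclusive = maximum activity change from -70% to -50%; inactive = maximum activity change above -50%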;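 note: thallium influx rate constant from kinetic fluorescence after stimulation buffer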
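Steps: virus added to U2OS suspension (4 h, RT, dark); medium with 10% FBS added, cells plated, 37 C overnight; FluxOr/Red40 loading buffer 45 min RT; stimulation buffer, 2 min kinetic read; rate constant normalized.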
RGS4 inh: inhibitors of human regulator of G protein signaling 4 | Transcreener GDP fluorescence polarization, RGS4-accelerated GTP hydrolysis | Potency, µM (doses to about 114 µM), inactives show top-dose activity change, negative = inhibition, hits mostly inhibitors | 0.039% of 390,000 active | P49798; note: potency is the fitted concentration of half-maximal effect; nearly all actives have a fitted effect of over 75% in size
Target sequence (P49798 whole entry, looked up): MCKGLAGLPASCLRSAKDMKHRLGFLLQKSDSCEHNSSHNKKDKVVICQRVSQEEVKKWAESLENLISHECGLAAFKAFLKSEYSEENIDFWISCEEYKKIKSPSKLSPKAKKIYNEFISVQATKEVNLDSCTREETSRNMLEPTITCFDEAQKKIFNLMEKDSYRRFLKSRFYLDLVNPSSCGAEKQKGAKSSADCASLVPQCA
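MLSMR compounds (23 nl, pin-transferred) preincubated 10 min at room temperature with a 500nM (2x) first reagent, then RGS4 at 900nM (2x) plus Transcreener GDP mix added; fluorescence polarization (620/688 nm) read before and after 90 min at 30 °C.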
GCN5L2 inh: GCN5L2 (KAT2A) acetyltransferase inhibition. GCN5L2 HAT assay, ThioGlo1 CoA-SH fluorescence. 0.21% of 390,000 active. Q92830. Potency, µM (highest dose often 58.9 µM), for the others: top-dose activity change, negative = inhibition, actives largely listed as inhibitors; note: potency is the fitted concentration of half-maximal effect
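Preincubate 20nM GCN5L2 with compound 15 min, RT → add 50uM ThioGlo1 + 75uM H3(1-25) + 70uM acetyl-CoA → read fluorescence 0 and 20 min. Primary qHTS; fluorescent artifacts likely.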
KCNH2 WT inh: blocks the wildtype human KCNH2 potassium channel; Q12809; U2OS, BacMam KCNH2, thallium flux FluxOr; stronger effect = lower value; activity change, % at 1.84 µM; 0.37% of 340,000 active; AID 720551;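 active = maximum activity change below -70%; inconclusive = maximum activity change between -70% and -50%; inactive = maximum activity change above -50%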
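U2OS cells were transduced with wild-type KCNH2 virus (2.03 x 10^8 / mL) for 4 h at room temperature, then cultured overnight at 37 C. Thallium flux was read with FluxOr dye. Rate constants were normalized to DMSO controls.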
PGK inhibitor: T. brucei PGK inhibition | P07378 | PGK/GAPDH coupled, Kinase-Glo luminescence, 60 min | Potency, µM (series often up to 57.5 µM), without a hit: at the top dose activity change, negative = inhibition, usual class: inhibitors | 0.043% of 380,000 active | AID 602233; note: potency is the fitted concentration of half-maximal effect; nearly all actives have a fitted effect of over 60% in size
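Luminescent ATP detection (Kinase-Glo Plus) follows a 60-minute room-temperature incubation, with wells lacking PGK as controls. Buffer: 100 mM TEA (pH 7.6), 5 mM MgCl2, 0.01% Tween-20. Coupling enzyme GAPDH (100 nM final) supplies unstable 1,3-BPG in-well.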
Pin1 inhibitor: human Pin1 inhibition | Q13526 | Pin1 FP peptide displacement, HiFluor488, 10 min | Potency, µM (series often up to 115 µM), for inactives: top-dose activity, negative = inhibition, most hits filed as inhibitors | 0.009% of 390,000 active; active = well fitted inhibition curve with a large enough effect in the polarisation, with a control signal flat, not every such curve was filed as active; inconclusive = small, poorly fitted or top-dose-only effect, or effect the other way, or a change in a side signal; inactive = no such curve, though single readings can be large or run the other way; the % refers to the polarisation; note: potency is the fitted concentration of half-maximal effect
Target sequence (Q13526 whole entry, looked up): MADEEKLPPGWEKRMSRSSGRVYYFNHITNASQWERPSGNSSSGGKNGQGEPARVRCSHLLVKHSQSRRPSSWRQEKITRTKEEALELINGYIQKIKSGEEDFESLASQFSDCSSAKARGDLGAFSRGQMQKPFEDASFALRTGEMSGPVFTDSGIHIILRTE
Starred values were filed as active, the others as inactive; i = inactive; ? = inconclusive; nt = no result given; [ ] = remark or other dose. Unless noted, calls come from the whole dose curve; as a rule, active = well fitted curve in the direction sought with a large enough effect; inconclusive = small, poorly fitted or top-dose-only effect, or another doubt; inactive = no such curve, though single readings can be large; an effect the other way counts as inactive or inconclusive. % is set by controls: 0 for no effect and ±100 for the full control effect.

SMILES	KCNH2 3.1 inh	RGS4 inh	GCN5L2 inh	KCNH2 WT inh	PGK inhibitor	Pin1 inhibitor
CNc1oc(-c2ccccc2)nc1C#N	-81*	-11%	-12%	-3	-2%	-1%
CCOC(=O)c1cn(-c2ccc(F)c(F)c2F)c2c(F)c(F)c(F)cc2c1=O	-8	-30%	5%	2	i	1%
FC(F)(F)c1ccc(CN2C[C@@H]3C(c4ccc(C(F)(F)F)cc4)C4(c5cccnc5)CC3(C4)[C@H]2c2ccccc2)cc1 (some centres not stated)	-16	-1%	21%	-2	-3%	15%
O=C1NN(c2ccc(Cl)c(Cl)c2)C(=O)/C1=C/c1cccc(OC(=O)c2cccs2)c1	nt	nt	35µM*	nt	nt	nt
CCc1ccc(-n2nc3ccc(NC(=O)COc4ccc(OC)cc4)cc3n2)cc1	nt	-21%	-3%	nt	i	0%
Cc1ccc(NC(=O)C(=O)NCCc2sc(-c3ccc(Cl)cc3)nc2C)cc1C	nt	1%	-22%	nt	4%	-3%
Cc1cc(C)cc(NC(=S)N2CCC(NC(=O)C3CC3)CC2)c1	-11	-1%	-4%	-95*	0%	-7%
Cc1cc(C)cc(Nc2nc3ccccc3n3cnnc23)c1	nt	-1%	-9%	nt	-5%	2%
COc1ccc(NC(=O)c2ccc(NC(=O)CCS(=O)(=O)c3cccs3)cc2)cc1Cl	nt	-23%	-1%	nt	6%	1%
O=C(CN1CCN(Cc2ccccc2)CC1)Nc1ccc([N+](=O)[O-])cc1C(=O)Nc1ccccc1F	-103*	-2%	-12%	-82*	-6%	0%
CO/N=C/c1ccc(N2CCCC2)c([N+](=O)[O-])c1	11	7%	-9%	30	7%	-4%
CCOc1ccc(CN(C)C(C)C(=O)Nc2ccc([N+](=O)[O-])cc2Cl)cc1OC (configuration not stated)	?	-17%	-4%	-39	3%	-1%
CCOC(=O)c1cn(-c2nc(-c3ccc(Cl)c(Cl)c3)cs2)c2c(F)c(N3CCOCC3)c(F)cc2c1=O	0	-4%	2.5µM*	-11	i	3%
Cc1ccc(N(c2ncnc(N)c2[N+](=O)[O-])C2CCCCC2)cc1	-86*	17%	-5%	14	-5%	-2%
COc1cc2c(cc1OC)C(c1ccc(Br)cc1)CC(=O)N2 (configuration not stated)	2	-6%	?	-126*	i	0%
COc1ccc(Cl)cc1NC(=O)Cn1c(=O)n(Cc2cccs2)c(=O)c2cccnc21	nt	-3%	-7%	nt	-1%	70%
CCCN1CCC(=O)N([C@H](CO)Cc2ccccc2)CC1	-9	7%	-2%	-9	-1%	5%
O=C(CN(Cc1ccccc1)C(=O)c1cccc([N+](=O)[O-])c1)Nc1c(Cl)cc(Cl)cc1Cl	-87*	5%	0%	7	-7%	-1%
COc1ccc(CCNC(=O)c2ccc3c(c2)NC(=O)C(CSCc2cc(C)ccc2C)N3)cc1OC (configuration not stated)	nt	nt	28µM*	nt	nt	nt
COc1ccc(N2CCN(CCC(N)=O)CC2)cc1	0	-26%	-4%	1	-5%	2%
CC1CC=CC2C1C(=O)N(Cc1ccccc1)C2c1ccc(/C=C/c2ccccc2)cc1F (configuration not stated)	nt	-20%	nt	nt	nt	11%
c1ccc(-n2nnnc2Sc2n[nH]c(-c3ccncc3)n2)cc1	-189*	-2%	1%	-200*	-10%	4%
Cc1ccccc1-n1sc2cc(F)ccc2c1=O	-5	-134%	1.3µM*	2	-4%	-8%
COC(=O)c1ccc(-n2c(C)cc(C(=O)CSc3ccc(NC(C)=O)cc3)c2C)cc1	-120*	-39%	-6%	2	14%	4%
Cc1ccc(-c2csc3nc(SCC(=O)N(C)C)n(Cc4ccccc4)c(=O)c23)cc1	-74*	4%	-13%	1	-11%	13%
SMILES	KCNH2 3.1 inh	RGS4 inh	GCN5L2 inh	KCNH2 WT inh	PGK inhibitor	Pin1 inhibitor
COc1ccc(S(=O)(=O)NCCC(=O)NCc2ccc(F)cc2)cc1	-80*	-16%	3%	45	-10%	-1%
Cc1ccc(NC(=O)/C(=C/c2cccc([N+](=O)[O-])c2)NC(=O)C2CCCCC2)cc1	-79*	18%	0%	19	-2%	-6%
OCC1(CCc2ccccc2)CCCN(CCCc2ccccc2)C1 (configuration not stated)	-96*	7%	-5%	?	-5%	2%
CN(CCOC(=O)/C=C/c1ccco1)Cc1ccccc1	-1	-33%	-6%	0	11µM*	?
CCCCCCCCCCOC(=O)Cn1c(COc2ccccc2C)[n+](C)c2ccccc21	-81*	-27%	-3%	?	-2%	8%
CCCN(CCC)CCCNC(=S)Nc1ccc2nc(N3CCN(C)CC3)cc(C)c2c1	-109*	-14%	0%	15	i	4%
Cc1ccccc1NC(=O)Cn1cc(S(=O)(=O)N2CCCC2)c(S(=O)(=O)N2CCCC2)c1	nt	-38%	0%	nt	-3%	-2%
CCOc1ccc(CN2CCC(n3nccc3NC(=O)CCCc3ccccc3)CC2)cc1	4	11%	-5%	-132*	2%	-5%
Cc1cc(C)nc(NC(=O)CSc2nc3ccccc3s2)n1	2	-3%	-10%	-3	8%	2%
CCc1ccc(NC(=O)C(=O)NCCN2CCN(Cc3ccc([N+](=O)[O-])cc3)CC2)cc1	-106*	15%	-2%	-91*	3%	5%
CCCN1CCC2(CC1)NC(C(=O)O)Cc1c2[nH]c2ccccc12 (configuration not stated)	0	2%	3%	-5	10%	0%
S=c1nc(-c2ccc(Br)cc2)[nH]c2ccccc12	31	16%[11.4 µM]	0%	-141*	-5%	0%
Cc1oc(-c2ccc(Cl)cc2)nc1Cn1c(=O)cc(-c2ccccc2)c2c(C)nn(C)c21	nt	18%	1%	nt	i	7%
O=C(Nc1cccc(NC(=O)c2ccc(-c3ccc(Br)cc3)o2)c1)c1ccccc1	-94*	-8%	3%	-4	-3%	4%
CCCCCCCNC(=O)C1(CC2CC(c3cccc(Br)c3)=NO2)CCN(C(=O)C2(C)CC2)CC1 (configuration not stated)	-16	3%	-13%	4	-1%	8%
OCCOCCn1c(C2CCCN2c2nc(-c3ccc(F)cc3)cs2)nc2cc(C(F)(F)F)ccc21 (configuration not stated)	-101*	1%	nt	-103*	-1%	19%
COc1ccc(N2CC(C(=O)Nc3ccc(N4CCOCC4)cc3)CC2=O)cc1 (configuration not stated)	11	23%[56.9 µM]	-20%[0.501 µM]	4	i	2%
COc1ccc(OC)c(-c2nc(C(=O)NC3CCN(Cc4ccccc4)CC3)cc3c2[nH]c2ccccc23)c1	-97*	-21%	-10%	?	-5%	52%
OC[C@@H]1OC(O)[C@@H](O)[C@H](O)[C@H]1O (some centres not stated)	nt	nt	-4%	nt	nt	nt
COc1ccc(C)cc1-n1nnnc1SCC1CCCO1 (configuration not stated)	2	8%[11.4 µM]	-11%	-107*	3%	-3%
COC(=O)C1=C(C)NC(C)=C([N+](=O)[O-])[C@@H]1c1ccccc1C(F)(F)F	nt	?	1%	nt	nt	nt

Bioassay records as filed in PubChem.
